Assay results reported in PubChem BioAssay (NCATS).
Records with an inconclusive call do not appear. A call without a number means that no potency is given here. Calls of active or inactive are those of the source. The call rests on the fitted dose curve; in most records, active means well fitted inhibition curve with a large enough effect; inconclusive means small, poorly fitted or top-dose-only effect; inactive means flat fitted curve, though single readings scatter.

Target: Glutathione peroxidase 1 (Homo sapiens) (UniProt P07203)
Sequence (P07203 whole entry, looked up): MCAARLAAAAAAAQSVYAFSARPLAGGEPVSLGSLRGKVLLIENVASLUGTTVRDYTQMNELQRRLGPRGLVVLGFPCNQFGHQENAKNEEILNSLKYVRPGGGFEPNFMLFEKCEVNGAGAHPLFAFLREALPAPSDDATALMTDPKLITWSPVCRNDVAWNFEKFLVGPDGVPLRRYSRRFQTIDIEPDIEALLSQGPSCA
Assay: Primary qHTS Assay for Inhibitors of Recombinant Selenoprotein Glutathione Peroxidase 1 (GPX1) (AID 1845191); further: nearly all actives have a fitted effect of over 65% in size
Settings: recombinant GPX1, GR-coupled NADPH fluorescence, 15 min; series mostly up to 48.8 µM
Outline: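 10 nM GPX1 + cpd, 30 min RT; start w/ 1 mM GSH, 0.5 mM cumene hydroperoxide, 0.5 mM NADPH, 100 nM GR, 0.01% BSA; buffer 50 mM Tris-HCl pH 7.5, 2 mM EDTA, 150 mM NaCl; Fl 340/450, 0 & 15 min.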

| Structure (SMILES) | Potency | activity, negative = inhibition | outcome |
| --- | --- | --- | --- |
| C=CC1C(O[C@@H]2O[C@H](CO)[C@@H](O)[C@H](O)[C@H]2O)OC=C(C(=O)OC)C1Cc1nccc2c1[nH]c1ccccc12 (stereo partly specified) | inactive |  |  |
| CC(O)(CC(=O)O)CC(=O)O[C@@H]1[C@@H](O)[C@H](OCCc2ccccc2)O[C@H](CO)[C@H]1O (stereo partly specified) | inactive |  |  |
| CC(NC(=O)CC(=O)O)c1nc2ccccc2c(=O)[nH]1 (stereo unspecified) | inactive |  |  |
| COc1ccccc1[C@@H]1C2=C(CC(C)(C)CC2=O)Nc2n[nH]c(C(F)(F)F)c21 | inactive |  |  |
| CC(=O)N(O)CCCCCN1C(=O)CCC1=O | inactive |  |  |
| CC1CCC2(C)C(CC(O)C(O)C23CO3)C1(C)CCC1=CC(=O)OC1O (stereo unspecified) | inactive |  |  |
| COCC(=O)N1CCc2cc(-c3csc(NC(=O)c4cc(OC)cc(OC)c4)n3)ccc21 | inactive |  |  |
| C[C@@H]1O[C@@H](O[C@H]2[C@H](OC(=O)[C@]34CCC(C)(C)C[C@H]3C3=CCC5[C@@]6(C)C[C@H](O)[C@H](O[C@@H]7O[C@H](CO)[C@@H](O[C@@H]8O[C@H](CO)[C@@H](O)[C@H](O)[C@H]8O)[C@H](O)[C@H]7O)[C@@](C)(CO)C6[C@H](O)C[C@@]5(C)[C@]3(C)C[C@H]4O)OC[C@H](O)[C@@H]2O)[C@H](O)[C@H](O)[C@H]1O[C@@H]1OC[C@@H](O)[C@H](O[C@@H]2OC[C@](O)(CO)[C@H]2O)[C@H]1O (stereo partly specified) |  | -19.6% [at 9.52 µM] (inactive) |  |
| C=C(C(=O)O)[C@@H]1CC=C2CCC[C@H](C)[C@@]2(C)C1 | inactive |  |  |
| COc1cc(N2CCC(N(C)C)CC2)ccc1Nc1ncc(Cl)c(Nc2ccccc2P(C)(C)=O)n1 | inactive |  |  |
| CC(=O)OC[C@@]12[C@H](O)C[C@@H](C)[C@]3(C[C@@H](c4ccoc4)OC3=O)[C@H]1C[C@H](O)C[C@]21CO1 | inactive |  |  |
| Cc1cc(O)cc(Oc2cc(C)c(C(=O)O)c(O)c2)c1 | inactive |  |  |
| CO[C@@H]1COCC[C@@H]1N[C@@H]1CC[C@@](C(=O)N2CCc3ncc(C(F)(F)F)cc3C2)(C(C)C)C1 | inactive |  |  |
| CNC(=O)c1ccc(Nc2ncc(C(F)(F)F)c(NCc3nccnc3N(C)S(C)(=O)=O)n2)cc1 | inactive |  |  |
| CC1=C(CC(=O)O)c2cc(F)ccc2C1=Cc1ccc(S(C)(=O)=O)cc1 | inactive |  |  |
| COc1ccc(C[C@H](N)C(=O)N[C@H]2[C@@H](O)[C@H](n3cnc4c(N(C)C)ncnc43)O[C@@H]2CO)cc1 | inactive |  |  |

| Structure (SMILES) | Potency | activity, negative = inhibition | outcome |
| --- | --- | --- | --- |
| CC1CCC2C(C)(C)C(O)CCC2(C)C12Cc1c(O)cc3c(c1O2)CN=C3N (stereo unspecified) | inactive |  |  |
| CC(C)CC(=O)OC[C@H]1O[C@@](COC(=O)CC(C)C)(O[C@H]2O[C@H](CO)[C@@H](O)[C@H](O)[C@H]2OC(=O)CC(C)C)[C@@H](OC(=O)CC(C)C)[C@@H]1O | inactive |  |  |
| CC(C)(O)c1ccc2c(c1)C(=O)CC1[C@](C)(CO)CCC[C@]21C (stereo partly specified) | inactive |  |  |
| Cc1cc(N2CCCCC2)nc2ccccc12 | inactive |  |  |
| CC(Cc1ccc(O)c(O)c1)C(C)Cc1ccc(O)c(O)c1 (stereo unspecified) | inactive |  |  |
| C[C@H](NCc1ccc(OCc2ccccc2F)cc1)C(N)=O | inactive |  |  |
| C/C=C/C=C/C=C/C(=O)O[C@@H]1[C@@H](OC)C2=C(C(=O)N(C(C)C(=O)O)C2)[C@@]2(C)CCCC(C)(C)[C@H]12 (stereo partly specified) | inactive |  |  |
| Cc1cc(C)c(S(=O)(=O)N(Cc2ccc(-c3cccc(S(C)(=O)=O)c3)cc2)Cc2ccc(C(F)(F)F)o2)c(C)c1 | inactive |  |  |
| CC1=CC(=O)C[C@H]2[C@@H]1CC[C@@H](C)[C@]21CO[C@H](c2ccoc2)C1=O | inactive |  |  |
| COC1CC(=O)CCC(C)OC(=O)CC1O (stereo unspecified) | inactive |  |  |
| CCCCN(CCCC)C(=O)CN1C[C@H](c2ccc3c(c2)OCO3)[C@@H](C(=O)O)[C@@H]1c1ccc(OC)cc1 | inactive |  |  |
| c1nc(NC2CCCCCC2)c2cc(CNC[C@H]3CCCO3)sc2n1 | inactive |  |  |
| C[C@@H]1C(=O)O[C@H]2CC34[C@H]5C[C@@H](C(C)(C)C)C36[C@@H](OC(=O)[C@@H]6O)O[C@@]4(C(=O)O5)[C@]21O (stereo partly specified) | inactive |  |  |
| CCC(CC)n1ccc2c(C(=O)NCc3c(C)cc(C)[nH]c3=O)cc(C#N)cc21 | inactive |  |  |
| C[C@@H]1O[C@@H](O[C@@H]2[C@@H](O)[C@H](O[C@@H]3[C@@H](O)[C@@H](O)[C@H](O[C@H]4[C@H](OC(=O)[C@]56CCC(C)(C)C[C@H]5C5=CCC7[C@@]8(C)C[C@H](O)[C@H](O[C@@H]9O[C@@H](C)[C@H](O)[C@@H](O)[C@H]9O)[C@@](C)(CO)C8CC[C@@]7(C)[C@]5(C)C[C@H]6O)O[C@H](C)[C@H](O)[C@@H]4O)O[C@H]3C)OC[C@H]2O)[C@H](O)[C@H](O)[C@H]1O (stereo partly specified) |  |  | inactive [at 9.52 µM] |
